Anthrax LF inh2 = anthrax lethal factor protease inhibition. P15917. multiplex microsphere protease cleavage assay, LF. inhibition, % at 10 µM. 360,000 compounds, 0.12% hits. AID 588501; in the data active means inhibition above about 30%; inconclusive means no clear call, values can overlap the other calls; further: plate controls were buffer without enzyme for full effect and enzyme alone for no effect
Target sequence (P15917 whole entry, looked up): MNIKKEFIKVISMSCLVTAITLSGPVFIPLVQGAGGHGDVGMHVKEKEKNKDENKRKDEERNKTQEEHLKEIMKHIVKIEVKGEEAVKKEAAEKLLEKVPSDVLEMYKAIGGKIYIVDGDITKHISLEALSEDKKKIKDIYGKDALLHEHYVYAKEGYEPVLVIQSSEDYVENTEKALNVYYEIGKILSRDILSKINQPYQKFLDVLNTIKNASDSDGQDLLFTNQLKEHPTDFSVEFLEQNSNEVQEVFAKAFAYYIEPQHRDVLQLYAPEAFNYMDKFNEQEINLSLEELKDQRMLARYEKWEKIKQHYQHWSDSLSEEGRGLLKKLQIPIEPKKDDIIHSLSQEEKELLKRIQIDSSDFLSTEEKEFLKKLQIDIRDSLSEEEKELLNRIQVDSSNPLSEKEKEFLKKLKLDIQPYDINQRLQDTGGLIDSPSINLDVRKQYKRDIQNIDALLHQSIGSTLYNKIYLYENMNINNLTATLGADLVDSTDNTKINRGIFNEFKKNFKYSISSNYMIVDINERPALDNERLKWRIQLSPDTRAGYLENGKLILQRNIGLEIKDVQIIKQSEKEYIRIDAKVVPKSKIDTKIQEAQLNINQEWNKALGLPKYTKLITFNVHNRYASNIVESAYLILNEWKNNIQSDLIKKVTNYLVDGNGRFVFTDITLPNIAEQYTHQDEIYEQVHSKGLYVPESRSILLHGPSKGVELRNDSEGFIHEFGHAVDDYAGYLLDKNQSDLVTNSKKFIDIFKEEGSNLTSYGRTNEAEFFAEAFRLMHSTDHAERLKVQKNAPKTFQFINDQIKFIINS
BoNT F protease = BoNT F light chain protease inhibition. Multiplex microsphere protease cleavage assay, flow cytometry. AID 588497. inhibition, % at 10 µM. 360,000 compounds, 0.22% hits; in the data active means inhibition above about 35%, passing the limit was not always enough; inconclusive means no clear call, values can overlap the other calls; further: plate controls were buffer without enzyme for full effect and enzyme alone for no effect
SARS 3CLpro inh = SARS-CoV 3CLpro protease inhibition. recombinant SARS-CoV 3CLpro, quenched FRET peptide cleavage. AID 1706. inhibition, % at 6 µM. 290,000 compounds, 0.14% hits; in the data active means inhibition above about 12%
CCHF vOTU inh = blocks the CCHF virus ovarian tumor domain protease. AID 651958. 370,000 compounds, 0.55% hits. CCHFV vOTU protease, Pep-AMC fluorescence. inhibition, % at 11.5 µM; in the data active means inhibition above about 30%; further: 0% = vehicle wells with enzyme and 100% = no enzyme wells
Bead autofluor = compound fluorescence in toxin protease inhibitor counterscreen; compound autofluorescence counterscreen, microsphere flow cytometry; active compounds read high; fluorescence intensity (test concentration not listed); 360,000 compounds, 3.1% hits; in the data active means fluorescence intensity above about 16000; inconclusive means no clear call, values can overlap the other calls
BoNT-A LC inh2 = blocks Botulinum neurotoxin A light chain protease. multiplex microsphere protease substrate cleavage, flow cytometry. inhibition, % at 10 µM. 360,000 compounds, 0.17% hits. AID 588499; in the data active means inhibition above about 30%; inconclusive means no clear call, values can overlap the other calls; further: plate controls were buffer without enzyme for full effect and enzyme alone for no effect
BoNT-A LC CP2 = blocks botulinum neurotoxin A light chain protease; inhibition, % at 10 µM; shares compounds with BoNT-A LC inh2; 150 compounds, 10% hits; multiplex microsphere protease cleavage assay, flow cytometry; AID 602325; in the data active means inhibition above about 24%
LF protease CP2 = blocks anthrax lethal factor protease; inhibition, % at 10 µM; 150 compounds, 7% hits; AID 602327; shares compounds with BoNT-A LC inh2; multiplex microsphere protease cleavage assay
BoNTF LC inh 2 = BoNT/F light chain protease inhibition; shares compounds with BoNT-A LC inh2; multiplex microsphere protease cleavage assay, flow cytometry; inhibition, % at 10 µM; 150 compounds, 7% hits
Active calls of the source: *; ? = inconclusive; / = no result shown. Compounds with a hit are over-represented: about 3.9% of the library has one in this group of screens. Unless noted, no stated cut-off is given here; in the data, active means inhibition above about 25%; inactive means the rest.

SMILES | Anthrax LF inh2 | BoNT F protease | SARS 3CLpro inh | CCHF vOTU inh | Bead autofluor | BoNT-A LC inh2 | BoNT-A LC CP2 | LF protease CP2 | BoNTF LC inh 2
CC(C)(C)C(=O)[C@@H]1[C@@H]2C(=O)N(Cc3ccccc3)C(=O)[C@@H]2[C@H]2c3ccccc3C=CN12 | / | / | 4.2 | / | / | / | / | / | /
CCOc1ccccc1OCC(=O)OCC(=O)c1c(C)[nH]c2ccccc12 | -0.5 | 14.0 | / | 7.7 | 4284 | 3.1 | 0.9 | -1.2 | 1.5
Cc1ccc(/C=N/NC(=O)C2CC(=O)N(c3ccccc3)C2)s1 (stereo not drawn) | 0.8 | 30.5 | 0.5 | -12.9 | 2782 | 2.5 | / | / | /
Cn1ccc2c(-c3ccc(F)nc3)cc3c(c21)C1CCC3C1 (stereo not drawn) | 37.2* | 4.6 | / | -3.8 | 3942 | 50.3* | 33.4* | 32.2* | 0.8
COc1cccc(-c2nnc3n2N=C(c2ccc(Cl)cc2)CS3)c1 | / | / | / | 1.8 | / | / | / | / | /
Cc1ccc(S(=O)(=O)N2[C@@H](CO)CO[C@H]2CC(=O)c2ccccc2)cc1 | / | / | / | -1.9 | / | / | / | / | /
Cc1cccc(C(=O)OCC(=O)c2c(C)[nH]c3ccccc23)c1O | -4.9 | 2.0 | / | 3.8 | 4168 | -0.8 | 0.5 | 0.6 | 1.1
Cc1ccc(C(=O)OCC(=O)c2c[nH]c3ccccc23)cc1 | 1.0 | -6.2 | -5.4 | 4.0 | 2547 | 0.5 | 4.1 | 3.3 | 14.4
O=C(O)CN1CCN(CC(=O)O)CCN(CC(=O)O)CCN(CC(=O)O)CC1 | 8.9 | 63.1* | / | -3.1 | 5999 | 9.1 | 6.2 | 3.7 | 48.1*
Cn1ccc2c(-c3cccnc3)cc3c(c21)C1CCC3C1 (stereo not drawn) | 4.2 | 1.5 | / | -6.2 | 5938 | 0.8 | 1.7 | 0.4 | 9.6
CC(=O)OC12CCCN(C1)/C(=C/c1cccc(N(C)C)c1)C2 (stereo not drawn) | / | / | / | -4.0 | / | / | / | / | /
Cn1ccc2c(-c3ccc(F)cc3F)cc3c(c21)C1CCC3C1 (stereo not drawn) | 7.2 | -12.3 | / | -1.6 | 4959 | 15.6 | 1.6 | -2.4 | -9.5
Cn1ccc2c(-c3cccc4ccccc34)cc3c(c21)C1CCC3C1 (stereo not drawn) | -13.3 | 2.6 | / | -3.2 | 4492 | 0.0 | 1.2 | -2.8 | -2.8
CC(C(=O)NC1CCCC1)N1C(=O)c2cccc3cccc1c23 (stereo not drawn) | -0.1 | -11.1 | -6.6 | -7.1 | ? | -3.4 | / | / | /
CCCCC(c1nc2ccccc2[nH]1)n1c(=O)c(-c2ccccc2)nc2cc(C)c(C)cc21 (stereo not drawn) | 34.0* | 5.2 | / | -5.3 | 3875 | 30.3* | 11.1 | 7.7 | 11.0
CCOC(=O)CSc1nnc(CSc2nc3sc4c(c3c(=O)[nH]2)CCC4)n1C | 5.3 | 6.9 | -0.8 | -2.6 | 9729 | -0.3 | / | / | /
CCCCCCCCC(c1nc2cc(C)c(C)cc2[nH]1)n1c(=O)c(-c2ccccc2Br)nc2ccccc21 (stereo not drawn) | 16.4 | 7.2 | / | -2.9 | 4821 | 28.3 | 28.1* | 2.4 | 18.9
Cn1ccc2c(-c3cncc4ccccc34)cc3c(c21)C1CCC3C1 (stereo not drawn) | 29.6* | -0.2 | / | -4.6 | 3532 | 47.6* | 10.1 | 9.6 | 4.0
Cc1nc2ccccc2c2oc(C(=O)N3CC(C)CC(C)C3)cc12 (stereo not drawn) | -1.3 | -4.8 | -5.8 | 16.8 | 5918 | 0.2 | / | / | /
COc1cccc(NC(=O)COC(=O)C2CC(=O)N(c3ccc(C)cc3)C2)c1 (stereo not drawn) | 2.8 | 4.0 | / | 5.1 | 6695 | -0.5 | / | / | /
CC1=NN(c2ccccc2)C(=O)/C1=C\C=C\c1ccccc1 | / | / | 5.0 | -4.8 | / | / | / | / | /
Cc1ccc2nc(N/C(=N/S(=O)(=O)c3ccc(F)cc3)c3ccccc3)sc2c1 | -1.3 | -1.6 | 0.5 | 5.1 | 4653 | 0.3 | / | / | /
O=C(Nc1ccncc1)c1cn(-c2ccccc2)nc1-c1cccs1 | -1.6 | -21.3 | -3.1 | -0.1 | ? | -1.4 | / | / | /
CCN(CC)c1ccc2cc(S(=O)(=O)c3ccc(C)cc3)c(=O)oc2c1 | 15.0 | -5.3 | -2.2 | -7.4 | 2271 | 23.9 | 5.2 | 4.9 | 1.9
COc1ccc(-c2cc3c(c4c2ccn4C)C2CCC3C2)cc1OC (stereo not drawn) | 6.5 | -30.3 | / | -5.1 | 4059 | 20.5 | 13.6 | 2.7 | -22.0
